Here are results for 13 molecules from PubChem BioAssay.

The test system of test [1] is Wnt5a (protein binding on small-molecule microarray). Put plainly: small molecules binding Wnt5a protein – biophysical, small-molecule microarray, 635/667 nm fluorescence, primary screen (AID 1142).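 Further: fluorescence read at 667 nm with signal to noise per printed feature.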 To be noted: 635 nm fluorescence, higher = more signal.
The nature of test [2]: ATP-based viability of Huh7 replicon cells – cell-based, CellTiter-Glo luminescence, basal, 48 h, cytotoxicity control for HCV replication inhibitor project, primary screen (AID 1143).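 Further: Huh7 hepatoma cells carrying a hepatitis C replication reporter with no stimulus; test concentration not given here.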 The settings on record: higher = more signal, called active from +8 up or from −8 down.
The nature of test [3]: Pseudomonas biofilm growth suppression – PAO1 strain, BacTiter-Glo luminescence, LB-PBS, primary screen (AID 1144). The settings on record: P. aeruginosa PAO1 biofilm, 12 h, higher = more signal.
Test [4] in a line: basal CRE-LacZ reporter activity in PC12 – cell-based, unstimulated, primary screen (AID 1145). The settings on record: no forskolin, luminescence, 4.5 h, higher = more signal, called active from +8 up or from −8 down.
The nature of test [5]: forskolin-driven CRE-LacZ activity in PC12 – cell-based, CRE-LacZ reporter, forskolin-stimulated, primary screen (AID 1146).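 Further: PC12 cells with 6xCRE LacZ reporter stimulated by forskolin 10 µM; beta-galactosidase reporter signal reflecting CREB driven transcription.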 The settings on record: luminescence, 4.5 h, higher = more signal, called active from +8 up or from −8 down.
Test [6] concerns the target Streptavidin (Streptomyces avidinii) (UniProt P22629). Put plainly: compounds binding control protein streptavidin – biophysical, small-molecule microarray, 635/667 nm fluorescence, artefact control for SMM compound annotation, primary screen (AID 1147).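 Further: signal reflects streptavidin binding to arrayed compounds as a control protein.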 The settings on record: higher = more signal.
Test [7] in a line: probe aInhba binding on compound microarray – biochemical, small-molecule microarray, 635/667 nm fluorescence, primary screen (AID 1148).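 Further: score merges 667nm spot fluorescence with signal-to-noise for antibody binding to printed compounds.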 To be noted: higher = more signal.
The target in test [8] is Torsin-1A (Homo sapiens) (UniProt O14656). The experiment in a line: TOR1A wild-type binding on microarray – cell lysate, small-molecule microarray, lysate, 635/667 nm, primary screen (AID 1149). To be noted: COS7 hTOR1A-WT lysate, 635 nm fluorescence, higher = more signal.
Sequence of Torsin-1A (Homo sapiens) (O14656 whole entry, looked up): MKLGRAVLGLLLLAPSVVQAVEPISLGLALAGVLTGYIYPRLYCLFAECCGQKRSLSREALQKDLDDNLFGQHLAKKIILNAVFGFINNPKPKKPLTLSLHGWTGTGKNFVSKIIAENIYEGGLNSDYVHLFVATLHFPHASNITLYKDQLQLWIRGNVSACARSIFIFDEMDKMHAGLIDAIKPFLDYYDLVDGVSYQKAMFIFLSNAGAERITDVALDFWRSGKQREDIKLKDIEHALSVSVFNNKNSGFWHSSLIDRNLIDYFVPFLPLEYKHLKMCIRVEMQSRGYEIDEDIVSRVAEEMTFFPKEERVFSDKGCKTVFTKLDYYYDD
For test [9] the target is unchanged. The experiment in a line: torsin A mutant lysate binding on microarrays – cell lysate, small-molecule microarray, COS7 lysate, 635/667 nm fluorescence, primary screen (AID 1150).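 Further: score pools 667 nm emission and signal to noise measuring lysate protein binding.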 To be noted: COS7 hTOR1A mutant lysate, 635 nm fluorescence, higher = more signal.
Test [10] relates to Sonic hedgehog protein (Shh). The experiment in a line: Sonic hedgehog microarray binding compounds – biochemical, small-molecule microarray, 635/667 nm fluorescence, primary screen (AID 1151).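 Further: Shh protein binding to compounds spotted on small-molecule microarray slides; score combines spot fluorescence intensity with signal-to-noise across triplicate slides.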 To be noted: 635 nm fluorescence, higher = more signal.

Calls of active or inactive are those of the source. Unless noted, how the calls were made is not given here.

Sequence of Streptavidin (Streptomyces avidinii) (P22629 whole entry, looked up): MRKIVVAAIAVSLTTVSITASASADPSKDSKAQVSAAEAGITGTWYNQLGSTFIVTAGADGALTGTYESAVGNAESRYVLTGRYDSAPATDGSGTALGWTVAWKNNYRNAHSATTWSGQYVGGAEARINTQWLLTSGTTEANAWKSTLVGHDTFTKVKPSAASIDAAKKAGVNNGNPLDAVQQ

`CC1CC/C=C\[C@H]2OC34C=CCN(C(C)(C)C)C(=O)[C@H]3N(CCCCCO)C(=O)[C@@H]4C2C(=O)O1` (stereo not given in full): the composite z-score in test [1] was -0.427; in test [6], -0.719; in [7], -0.253; with Torsin-1A (Homo sapiens) [8], -0.201; with Torsin-1A (Homo sapiens) [9], -1.33; in test [10], 0.353. Besides, the z-score was 0.356 (inactive) in [2], 0.477 (inactive) in [3], -0.35 (inactive) in test [4] and -0.928 (inactive) in test [5].

`CCC1=C2CN(Cc3ccccc3)[C@@H](C(=O)Cc3ccccc3)C2C=CCC1` (stereo not given in full): the composite z-score in test [1] is -0.245; in test [6], 0.0145; in [7] it was -0.0331; with Torsin-1A (Homo sapiens) [8], -0.645; in the test with Torsin-1A (Homo sapiens) [9], -0.124; in test [10], 0.553. For the same molecule, the z-score in test [2] was -3.57 (inactive); in [3] it was 0.0518 (inactive); in test [4] it was -0.142 (inactive); in test [5], 1.73 (inactive).

For `C=C(C(=O)CC[C@H](OC(=O)c1ccccc1-c1ccccc1C(=O)O)c1cccc(OCCO)c1)C(C)C`, the composite z-score in test [1] was -0.103; in test [6], -0.186; in test [7], -0.0719; with Torsin-1A (Homo sapiens) [8], -0.492; in the test with Torsin-1A (Homo sapiens) [9], -0.0541; in test [10], 0.432. In addition, the z-score in [2] was -0.208 (inactive); in test [3], -0.125 (inactive); in test [4] it was 0.102 (inactive); in [5], 3.19 (inactive).

Take `COC(=O)[C@@]1(Cc2ccccc2)[C@H]2c3cc(C(=O)N4CCCC4)n(CCc4ccccn4)c3C[C@H]2CN1C(=O)c1ccccc1`: the composite z-score in [1] is 0.372; in [6], 1.94; in test [7] it was 0.605; with Torsin-1A (Homo sapiens) [8], 1.11; with Torsin-1A (Homo sapiens) [9] it was 1.4; in [10] it was 0.311. In addition, the z-score is -0.917 (inactive) in test [2], 1.09 (inactive) in [3], 0.201 (inactive) in test [4] and 0.755 (inactive) in [5].

Turning to `CC(C)N1C(=O)C[C@@](C(=O)O)(c2ccc([N+](=O)[O-])cc2)[C@H]1c1ccc(CO)cc1`, the composite z-score in [1] was -0.0691; in test [6], -0.923; in test [7], -0.0288; in the test with Torsin-1A (Homo sapiens) [8] it was -0.254; in the test with Torsin-1A (Homo sapiens) [9], -0.0237; in test [10] it was -0.878. In addition, the z-score in [2] is 0.034 (inactive); in test [3], 1.17 (inactive); in test [4] it was 0.441 (inactive); in [5] it was -0.303 (inactive).

As for `CCOC(=O)C1=CC[C@@H](c2ccccc2F)N(S(=O)(=O)c2ccc(C)cc2)[C@H]1c1ccccc1`, the composite z-score was 0.483 in test [1]; 0.872 in test [6]; -0.045 in [7]; 0.263 with Torsin-1A (Homo sapiens) [8]; 0.388 in the test with Torsin-1A (Homo sapiens) [9]; 0.649 in test [10]. Moreover, the z-score in test [2] is -3.92 (inactive); in test [3], 0.0947 (inactive); in test [4], 0.827 (inactive); in [5], 0.649 (inactive).

`O=C1N(Cc2ccccc2)c2ccccc2C[C@]12N=C(c1ccc(OCCCO)cc1)O[C@@H]2c1ccccc1`: the composite z-score in test [1] is 0.0361; in test [6], 0.0469; in test [7] it was -0.0221; with Torsin-1A (Homo sapiens) [8], -0.569; with Torsin-1A (Homo sapiens) [9] it was 0.812; in test [10], 0.837. Besides, the z-score in [2] is -4.72 (inactive); in test [3], -0.126 (inactive); in [4] it was 1.75 (inactive); in test [5], -1.08 (inactive).

Take `NC(=O)[C@H]1[C@@H]2C(=O)O[C@@H](c3ccccc3)[C@@H](c3ccccc3)N2[C@@H](c2ccc(OCCO)cc2)[C@]12C(=O)Nc1ccc(C#CCCO)cc12`: the composite z-score is 0.262 in [1]; 0.617 in [6]; 0.136 in test [7]; 0.579 in the test with Torsin-1A (Homo sapiens) [8]; 0.331 with Torsin-1A (Homo sapiens) [9]; 0.177 in test [10]. Moreover, the z-score was -0.532 (inactive) in [2], -0.311 (inactive) in test [3], -0.465 (inactive) in [4] and 0.776 (inactive) in test [5].

With `COc1ccc([Si](C)(C)[C@@H]2[C@@H](CCO)O[C@]3(C(=O)N(Cc4ccccc4)c4ccc(NC(=O)[C@H](C)O)cc43)[C@H]2C)cc1`, the composite z-score in test [1] is 0.514; in test [6], 0.753; in test [7] it was 0.108; with Torsin-1A (Homo sapiens) [8], 1.05; in the test with Torsin-1A (Homo sapiens) [9], 0.854; in test [10] it was 1.95. For the same molecule, the z-score in test [2] was -7.95 (inactive); in test [3] it was -1.07 (inactive); in [4], 12.2 (active); in [5], -0.161 (inactive).

For `O=C1OCCC=C[C@H]2OC34C=CCN(Cn5nnc6ccccc65)C(=O)[C@H]3N(CCCO)C(=O)[C@@H]4C12` (stereo not given in full), the composite z-score in test [1] was -0.197; in test [6], -1.01; in test [7], -0.161; in the test with Torsin-1A (Homo sapiens) [8] it was -0.444; with Torsin-1A (Homo sapiens) [9] it was -2.04; in [10] it was -0.128. Moreover, the z-score in [2] was -2.61 (inactive); in [3], -0.413 (inactive); in test [4] it was -0.903 (inactive); in [5], -0.242 (inactive).

As to `Cc1cc(C)c(C(O)C2C=CC3C(=O)N(c4ccccc4)C(=O)C3N2Nc2ccccc2F)c(C)c1` (stereo not given), the composite z-score was -0.122 in test [1]; 0.563 in [6]; 0.122 in test [7]; -0.489 with Torsin-1A (Homo sapiens) [8]; -0.395 in the test with Torsin-1A (Homo sapiens) [9]; 0.0807 in [10]. Moreover, the z-score in test [2] is 0.224 (inactive); in [3] it was -0.386 (inactive); in test [4] it was 0.44 (inactive); in test [5], -0.425 (inactive).

As to `C=CCN1Cc2ccccc2[C@@H]2OC(c3ccc(OCCCO)cc3)=N[C@]2(CC=C)C1=O`, the composite z-score in test [1] was 0.518; in [6], 0.579; in test [7] it was 0.462; with Torsin-1A (Homo sapiens) [8], 0.918; with Torsin-1A (Homo sapiens) [9], 0.966; in test [10] it was 1.81. The z-score in [2] is -2.51 (inactive); in [3], 0.0166 (inactive); in test [4], 0.236 (inactive); in test [5], -0.377 (inactive).

As for `COc1ccc([C@H]2OC[C@@H]3C[C@H](Cc4ccccc4)C(=O)N32)cc1`, the composite z-score in [1] was 0.204; in test [6], -0.371; in test [7] it was -0.0962; with Torsin-1A (Homo sapiens) [8], 0.48; with Torsin-1A (Homo sapiens) [9], 0.0464; in [10], 0.532. In addition, the z-score in test [2] was -3.52 (inactive); in test [3], 0.305 (inactive); in test [4] it was 1.99 (inactive); in [5] it was 0.213 (inactive).
